# Laboratory results taken from PubChem BioAssay.
# Activity calls are given as the source filed them. Rule as the data show it, unless noted: active = inhibition above about 80%; inactive = the rest.
# Experiments:
# [1] = LFS_MB_P medulloblastoma growth inhibition, cell-based, chromothripsis tumors, cisplatin or BGB combos (AID 1671449); conditions: LFS_MB_P medulloblastoma cells;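 also: cells exposed for 96 hours; 0% = vehicle DMSO and 100% = killing by high DMSO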
# [2] = HDN33 neuroblastoma growth inhibition, cell-based, chromothripsis tumors, cisplatin or BGB combos (AID 1671450); conditions: HDN33 neuroblastoma cells, stronger effect = higher value;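 also: cells exposed to compound for four days; 0% = vehicle DMSO and 100% = cell killing by high DMSO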
# [3] = ICB984 medulloblastoma cell growth inhibition, synergistic combos for chromothripsis tumors, cisplatin or BGB combos (AID 1671451; call rule not given here;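 also: cells exposed for 96 hours before readout; 0% = vehicle DMSO and 100% = killing by high DMSO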); conditions: ICB984 medulloblastoma cells, drug combinations, stronger effect = higher value
# [4] = LFS_MB_1R medulloblastoma cell growth inhibition, synergistic combos for chromothripsis tumors, cisplatin or BGB combos (AID 1671452); conditions: LFS_MB_1R medulloblastoma cells, stronger effect = higher value;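 also: cells exposed for 96 hours before readout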
# [5] = HTB85 osteosarcoma cell growth inhibition, synergistic combos for chromothripsis tumors, BGB or cisplatin IC20 combos (AID 1671453); conditions: HTB85 osteosarcoma cells, drug combinations, stronger effect = higher value;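 also: cells exposed for 96 hours before readout; 0% = vehicle DMSO and 100% = high DMSO killing control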
# [6] = CRL2098 osteosarcoma cell growth inhibition, synergistic combos for chromothripsis tumors, BGB or cisplatin IC20 combos (AID 1671454); conditions: CRL2098 osteosarcoma cells, drug combinations, stronger effect = higher value;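 also: cells exposed for 96 h before readout; 0% = vehicle DMSO and 100% = killing by high DMSO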
# [7] = HD-MB03 medulloblastoma cell growth inhibition, synergistic combos for chromothripsis tumors, BGB or cisplatin IC20 combos (AID 1671455; in the data active = inhibition above about 83%;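 also: 0% = vehicle DMSO and 100% = high DMSO as cytotoxic control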); conditions: HD-MB03 medulloblastoma cells, stronger effect = higher value
# [8] = UWB1.289 ovarian carcinoma cell growth inhibition, synergistic combos for chromothripsis tumors, BGB or cisplatin combos (AID 1671456); conditions: UWB1.289 ovarian carcinoma cells, stronger effect = higher value;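 also: cells exposed to compound for four days; 0% = vehicle DMSO and 100% = killing by high DMSO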
# [9] = LFS_MB_2R medulloblastoma cell growth inhibition, synergistic combos for chromothripsis tumors, cisplatin combos (AID 1671457); conditions: LFS_MB_2R medulloblastoma cells, stronger effect = higher value;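 also: cells exposed to compound for four days before readout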
# [10] = MDA-MB-436 breast carcinoma cell growth inhibition, synergistic combos for chromothripsis tumors, BGB or cisplatin combos (AID 1671458; call rule not given here;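 also: cells exposed for 96 hours; 0% = vehicle DMSO and 100% = killing by high DMSO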); conditions: MDA-MB-436 breast carcinoma growth inhibition, drug combinations, stronger effect = higher value
# [11] = UWB1.289_BRCA1 ovarian cancer growth, cell-based, BGB or cisplatin combinations (AID 1671459); conditions: UWB1.289 BRCA1 ovarian carcinoma, drug combinations, stronger effect = higher value
# [12] = human astrocyte viability loss, single and combined drugs, cytotoxicity control for chromothriptic childhood tumor combination screen, cell-based, BGB or cisplatin IC20 combos (AID 1671460); conditions: Human astrocytes, drug combinations, stronger effect = higher value;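 also: cells exposed to compounds for 96 hours before viability readout; 0% = vehicle and 100% = killing control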
# [13] = growth inhibition of BT084 medulloblastoma cells, cell-based, ICGC_MB145, cisplatin and BGB IC40 combos (AID 1671461); conditions: drug combinations, stronger effect = higher value;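 also: cells exposed to drugs for 96 hours; 0% = vehicle DMSO and 100% = high DMSO full killing control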
# [14] = growth inhibition of RCMB18 medulloblastoma cells, cell-based, cisplatin and BGB IC40 combos (AID 1671462); conditions: stronger effect = higher value;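 also: cells exposed to compound for four days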
# [15] = growth inhibition of CRL1545 osteosarcoma cells, cell-based, cisplatin and BGB IC20 combos (AID 1671464); conditions: stronger effect = higher value;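 also: cells exposed to compound for 96 hours before readout; 0% = vehicle DMSO and 100% = high DMSO killing control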
# [16] = viability rescue of complex I mutant cybrids, primary screen, cell-based, galactose medium, ATP luminescence (AID 1645843;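 active = z-score of at least 1.8 in each of two replicates, scored against plate mean and spread of sample wells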;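 also: positive z means more ATP and so rescue of galactose-driven cybrid death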); conditions: complex I mutant cybrid cells, 72 h, stronger effect = higher value
# [17] = measured here: combination with BGB IC40, at 0.05 µM
# [18] = measured here: with BGB IC20 combination, at 0.5 µM
# [19] = measured here: with cisplatin IC20 combination, at 0.5 µM
# [20] = measured here: combination with cisplatin, at 0.5 µM
# [21] = measured here: combination with cisplatin, at 5 µM
compound,measurement,setting,value
Cc1cn(C2CC(O)C(COP(=O)(O)OP(=O)(O)OP(=O)(O)O)O2)c(=O)[nH]c1=O (centres undefined),inhibition,"[1]; at 0.5 µM, stronger effect = higher value",-19.9% (inactive)
same,inhibition,"[1]; measured here: combination with BGB IC20, at 0.005 µM",-8.93%
same,inhibition,"[1]; measured here: combination with BGB IC40, at 0.005 µM",80.9%
same,inhibition,[1]; [17],0.344%
same,inhibition,"[1]; measured here: combination with cisplatin, at 0.5 µM, stronger effect = higher value",-42.6%
same,inhibition,"[1]; measured here: combination with cisplatin, at 5 µM, stronger effect = higher value",-12.4%
same,inhibition,"[2]; BGB combo, at 5 µM",-9.68%
same,inhibition,[2]; at 0.5 µM,4.14% (inactive)
same,inhibition,"[2]; cisplatin combo, at 5 µM",0.577%
same,inhibition,[2]; [18],-1.96%
same,inhibition,[2]; [19],7.93%
same,inhibition,"[2]; single agent, at 5 µM",1.73%
same,inhibition,"[3]; BGB IC20 combo, at 0.005 µM",10.7%
same,inhibition,"[3]; BGB IC40 combo, at 0.005 µM",17.3%
same,inhibition,"[3]; BGB IC40 combo, at 0.05 µM",24%
same,inhibition,[3]; at 0.5 µM,8.18% (inactive)
same,inhibition,"[3]; cisplatin combo, at 0.05 µM",20.3%
same,inhibition,"[3]; cisplatin combo, at 0.5 µM",3.65%
same,inhibition,"[3]; cisplatin combo, at 5 µM",-24.4%
same,inhibition,"[3]; measured here: 5 uM single agent, at 5 µM",4.13%
same,inhibition,[4]; at 0.5 µM,6.88% (inactive)
same,inhibition,[4]; [17],-1.92%
same,inhibition,[4]; [20],9.07%
same,inhibition,[4]; [21],4.13%
same,inhibition,[5]; at 0.5 µM,7.15% (inactive)
same,inhibition,"[5]; measured here: with BGB IC20, at 0.5 µM",27.1%
same,inhibition,"[5]; measured here: with BGB IC20, at 5 µM",13.2%
same,inhibition,"[5]; measured here: with cisplatin IC20, at 0.5 µM",-5.05%
same,inhibition,"[5]; measured here: with cisplatin IC20, at 5 µM",1.73%
same,inhibition,"[5]; single agent, at 5 µM",10.9%
same,inhibition,[6]; at 0.5 µM,6.85% (inactive)
same,inhibition,"[6]; measured here: combination with BGB at IC20, at 0.5 µM",-16.6%
same,inhibition,"[6]; measured here: combination with cisplatin at IC20, at 0.5 µM",29.2%
same,inhibition,[7]; at 0.5 µM,10.7% (inactive)
same,inhibition,"[7]; measured here: combo with BGB at IC20, at 0.5 µM",9.76%
same,inhibition,"[7]; measured here: combo with cisplatin at IC20, at 0.5 µM",8%
same,inhibition,[8]; at 0.5 µM,7.19% (inactive)
same,inhibition,"[8]; measured here: inhibition with BGB combination, at 0.05 µM",12.5%
same,inhibition,"[8]; measured here: inhibition with cisplatin combination, at 0.05 µM",-3.67%
same,inhibition,[9]; at 0.5 µM,0.97% (inactive)
same,inhibition,[9]; [20],8.52%
same,inhibition,[9]; [21],26.6%
same,inhibition,[10]; at 0.5 µM,2% (inactive)
same,inhibition,"[10]; measured here: BGB combination, at 0.5 µM",-1.94%
same,inhibition,"[10]; measured here: BGB combination, at 5 µM",2.66%
same,inhibition,"[10]; measured here: cisplatin combination, at 0.5 µM",-0.048%
same,inhibition,"[10]; measured here: cisplatin combination, at 5 µM",5.35%
same,inhibition,"[11]; BGB combination, concentration series, at 5 µM",5.28%
same,inhibition,[11]; at 0.5 µM,7.57% (inactive)
same,inhibition,"[11]; cisplatin combination, concentration series, at 5 µM",6.92%
same,inhibition,[12]; at 0.5 µM,2.58% (inactive)
same,inhibition,"[12]; measured here: combo with BGB IC20, at 0.5 µM",-0.198%
same,inhibition,"[12]; measured here: combo with cisplatin IC20, at 0.5 µM",3.8%
same,inhibition,[13]; at 0.5 µM,6.5% (inactive)
same,inhibition,"[13]; cisplatin combination, at 0.5 µM",4.31%
same,inhibition,"[13]; cisplatin combination, at 5 µM",-28.2%
same,inhibition,"[13]; measured here: BGB IC40 combination 0.05 uM, at 0.05 µM",23.2%
same,inhibition,"[13]; single agent, at 5 µM",18.9%
same,inhibition,[14]; at 0.5 µM,-1.71% (inactive)
same,inhibition,"[14]; cisplatin combo, at 5 µM",-2.93%
same,inhibition,"[14]; measured here: BGB IC40 combination, at 0.05 µM",18.6%
same,inhibition,[14]; [20],-28.7%
same,inhibition,"[14]; single agent, at 5 µM",2.51%
same,inhibition,[15]; at 0.5 µM,12.4% (inactive)
same,inhibition,[15]; [18],17.1%
same,inhibition,[15]; [19],8.61%
same,inhibition,"[15]; single agent, at 0.05 µM",-33%
same,inhibition,"[15]; single agent, at 5 µM",-18%
Cc1cccc(-n2cc(-c3ccn(CC(=O)Nc4ccnn4C)n3)cn2)c1,z-score,[16],1.22 (inactive)
